Hit rate of the full screen: of about 5,500 compounds, about 2,000 (36%) were called active. Inconclusive results (about 18%) are left out. Cut-off read from the data, not from the text of the source: active = normalized growth mostly below about 0.91 (no sharp cut-off); inconclusive = no clear call, values can overlap the other calls; inactive = mostly above about 0.92. The list shows a part of the results.
Assay: chemical genetic growth profiling, strain panel (AID 1159580);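 note: tested at 20 µM; growth read once vehicle control cultures reached saturation at 30 °C; 1 = growth at the plate median or of vehicle wells; lower values mean less growth of the strain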
Conditions: growth OD

Measured: normalized growth

CCCCCN=C(N)N/N=C\c1c[nH]c2ccc(OC)cc12
inactive: S. cerevisiae deletion strains, locus YJR043C, strain POL32, stronger effect = lower value 0.989 | S. cerevisiae deletion strains, locus YJR075W, strain HOC1, stronger effect = lower value 0.996 | S. cerevisiae deletion strains, locus YKL009W, strain mrt4, stronger effect = lower value 0.974 | S. cerevisiae deletion strains, locus YKL068W, stronger effect = lower value 0.993 | S. cerevisiae deletion strains, locus YKL085W, strain MDH1 (second series), stronger effect = lower value 0.956 | S. cerevisiae deletion strains, locus YKL085W, strain MDH1, stronger effect = lower value 0.956 | S. cerevisiae deletion strains, locus YKL160W, strain elf1, stronger effect = lower value 1.01 | S. cerevisiae deletion strains, locus YKL190W, strain CNB1, stronger effect = lower value 1.01 | S. cerevisiae deletion strains, locus YKR001C, strain vps1, stronger effect = lower value 1.03 | S. cerevisiae deletion strains, locus YKR026C, strain gcn3, stronger effect = lower value 1.01 | S. cerevisiae deletion strains, locus YKR091W, strain srl3, stronger effect = lower value 0.992 | S. cerevisiae deletion strains, locus YLL001W, strain dnm1, stronger effect = lower value 1.01 | S. cerevisiae deletion strains, locus YLL026W, stronger effect = lower value 1.01 | S. cerevisiae deletion strains, locus YLL041C, strain sdh2, stronger effect = lower value 1 | S. cerevisiae deletion strains, locus YLR027C, strain aat2, stronger effect = lower value 1 | S. cerevisiae deletion strains, locus YLR039C, strain RIC1, stronger effect = lower value 1.08 | S. cerevisiae deletion strains, locus YLR058C, strain SHM2, stronger effect = lower value 0.99 | S. cerevisiae deletion strains, locus YLR102C, strain apc9, stronger effect = lower value 1.02 | S. cerevisiae deletion strains, locus YLR221C, strain rsa3, stronger effect = lower value 0.986 | S. cerevisiae deletion strains, locus YLR258W, strain gsy2, stronger effect = lower value 0.995 | S. cerevisiae deletion strains, locus YLR262C, strain YPT6 (second series), stronger effect = lower value 1.04 | S. cerevisiae deletion strains, locus YLR262C, strain YPT6, stronger effect = lower value 1.01 | S. cerevisiae deletion strains, locus YLR268W, strain sec22, stronger effect = lower value 0.998 | S. cerevisiae deletion strains, locus YLR320W, strain mms22, stronger effect = lower value 0.98 | S. cerevisiae deletion strains, locus YLR330W, strain CHS5, stronger effect = lower value 1.01 | S. cerevisiae deletion strains, locus YLR342W, strain FKS1 (second series), stronger effect = lower value 0.989 | S. cerevisiae deletion strains, locus YLR342W, strain FKS1, stronger effect = lower value 1.01 | S. cerevisiae deletion strains, locus YLR357W, strain rsc2, stronger effect = lower value 0.975 | S. cerevisiae deletion strains, locus YLR370C, strain arc18, stronger effect = lower value 1 | S. cerevisiae deletion strains, locus YLR371W, strain rom2, stronger effect = lower value 1.03 | S. cerevisiae deletion strains, locus YLR384C, strain iki3, stronger effect = lower value 1.02 | S. cerevisiae deletion strains, locus YLR418C, strain cdc73, stronger effect = lower value 0.993 | S. cerevisiae deletion strains, locus YML016C, strain PPZ1, stronger effect = lower value 1 | S. cerevisiae deletion strains, locus YML032C, strain rad52, stronger effect = lower value 1.02 | S. cerevisiae deletion strains, locus YML120C, strain ndi1, stronger effect = lower value 1.01 | S. cerevisiae deletion strains, locus YML124C, strain tub3, stronger effect = lower value 1.02 | S. cerevisiae deletion strains, locus YMR058W, strain fet3, stronger effect = lower value 1.01 | S. cerevisiae deletion strains, locus YMR078C, strain ctf18, stronger effect = lower value 1.03 | S. cerevisiae deletion strains, locus YMR125W, strain sto1, stronger effect = lower value 0.979 | S. cerevisiae deletion strains, locus YMR129W, stronger effect = lower value 1.01 | S. cerevisiae deletion strains, locus YMR205C, strain PFK2, stronger effect = lower value 0.994 | S. cerevisiae deletion strains, locus YMR223W, strain ubp8, stronger effect = lower value 1.01 | S. cerevisiae deletion strains, locus YMR231W, strain pep5, stronger effect = lower value 1.02 | S. cerevisiae deletion strains, locus YMR263W, strain SAP30, stronger effect = lower value 1.01 | S. cerevisiae deletion strains, locus YMR307W, strain GAS1, stronger effect = lower value 0.973 | S. cerevisiae deletion strains, locus YNL067W, strain RPL9B, stronger effect = lower value 0.998 | S. cerevisiae deletion strains, locus YNL071W, strain lat1, stronger effect = lower value 1 | S. cerevisiae deletion strains, locus YNL128W, strain TEP1, stronger effect = lower value 0.995 | S. cerevisiae deletion strains, locus YNL153C, strain GIM3, stronger effect = lower value 1 | S. cerevisiae deletion strains, locus YNL209W, strain ssb2, stronger effect = lower value 1 | S. cerevisiae deletion strains, locus YNL233W, strain BNI4, stronger effect = lower value 0.985 | S. cerevisiae deletion strains, locus YNL248C, strain rpa49, stronger effect = lower value 0.991 | S. cerevisiae deletion strains, locus YNL250W, strain rad50, stronger effect = lower value 1.02 | S. cerevisiae deletion strains, locus YNL271C, strain bni1, stronger effect = lower value 1.02 | S. cerevisiae deletion strains, locus YNL298W, strain CLA4, stronger effect = lower value 1.02 | S. cerevisiae deletion strains, locus YNL307C, strain MCK1, stronger effect = lower value 1.04 | S. cerevisiae deletion strains, locus YNL322C, strain KRE1 (second series), stronger effect = lower value 1.02 | S. cerevisiae deletion strains, locus YNL322C, strain KRE1, stronger effect = lower value 1 | S. cerevisiae deletion strains, locus YNR049C, strain mso1, stronger effect = lower value 1.01 | S. cerevisiae deletion strains, locus YNR052C, strain pop2, stronger effect = lower value 1.03 | S. cerevisiae deletion strains, locus YOL006C, strain TOP1, stronger effect = lower value 0.995 | S. cerevisiae deletion strains, locus YOL012C, strain htz1 1.66 | S. cerevisiae deletion strains, locus YOL147C, strain pex11, stronger effect = lower value 1.03 | S. cerevisiae deletion strains, locus YOR001W, strain rrp6, stronger effect = lower value 0.995 | S. cerevisiae deletion strains, locus YOR061W, strain CKA2, stronger effect = lower value 0.995 | S. cerevisiae deletion strains, locus YOR069W, strain VPS5, stronger effect = lower value 1.01 | S. cerevisiae deletion strains, locus YOR070C, strain gyp1, stronger effect = lower value 1 | S. cerevisiae deletion strains, locus YOR080W, strain dia2, stronger effect = lower value 1 | S. cerevisiae deletion strains, locus YOR083W, strain WHI5, stronger effect = lower value 0.991 | S. cerevisiae deletion strains, locus YOR106W, strain vam3, stronger effect = lower value 0.995 | S. cerevisiae deletion strains, locus YOR136W, strain idh2, stronger effect = lower value 1.03 | S. cerevisiae deletion strains, locus YOR144C, strain elg1, stronger effect = lower value 1.01 | S. cerevisiae deletion strains, locus YOR184W, strain ser1, stronger effect = lower value 1.02 | S. cerevisiae deletion strains, locus YOR265W, strain rbl2, stronger effect = lower value 1.01 | S. cerevisiae deletion strains, locus YOR270C, strain vph1, stronger effect = lower value 1.05 | S. cerevisiae deletion strains, locus YOR290C, strain snf2, stronger effect = lower value 0.984 | S. cerevisiae deletion strains, locus YOR316C, strain cot1, stronger effect = lower value 1.02 | S. cerevisiae deletion strains, locus YPL051W, strain arl3, stronger effect = lower value 1 | S. cerevisiae deletion strains, locus YPL055C, strain LGE1, stronger effect = lower value 0.993 | S. cerevisiae deletion strains, locus YPL078C, strain atp4, stronger effect = lower value 1.03 | S. cerevisiae deletion strains, locus YPL106C, strain sse1, stronger effect = lower value 1.01 | S. cerevisiae deletion strains, locus YPL240C, strain hsp82, stronger effect = lower value 1 | S. cerevisiae deletion strains, locus YPL241C, strain CIN2, stronger effect = lower value 1.05 | S. cerevisiae deletion strains, locus YPR119W, strain clb2, stronger effect = lower value 1.02 | S. cerevisiae deletion strains, locus YPR141C, strain kar3, stronger effect = lower value 1.02 | S. cerevisiae deletion strains, locus YPR163C, strain tif3, stronger effect = lower value 1.02 | S. cerevisiae deletion strains, locus YPR167C, strain met16, stronger effect = lower value 1.02 | S. cerevisiae deletion strains, strain wtn01, stronger effect = lower value 1.01 | S. cerevisiae strains, strain wild type, stronger effect = lower value 1
